Test results: PubChem BioAssay AID686933 (National Center for Advancing Translational Sciences (NCATS), 2013)
Records with an inconclusive call do not appear. Entries that show only a call come without a potency. The source made the active and inactive calls. Calls come from the whole dose curve; as a rule, active = well fitted inhibition curve with a large enough effect; inconclusive = small, poorly fitted or top-dose-only effect; inactive = flat fitted curve, though single readings scatter.

Molecular target: Luciferin 4-monooxygenase (Photinus pyralis) (UniProt P08659)
Test: qHTS screen for small molecules that inhibit ELG1-dependent DNA repair: SAR in Biochemical Luciferin Assay
Details: purified firefly luciferase, luciferin luminescence counter-screen; series mostly up to 57.5 µM
Description: Cancer cells divide rapidly compared to normal cells in the body. During cell division, cancer cells need to duplicate their genome by DNA replication. The failure of genome duplication leads to cancer cells' death. Therefore, inhibitors of DNA replication could specifically kill cancer cells. Based on this concept, many chemotherapeutic agents were developed and have been used to treat cancer patients. However, there are a limited number of agents available in the clinical setting, and some of those that do exist have low efficacy and severe side effects. Therefore, if we can find the compounds that effectively block DNA replication either by directly damaging DNA or by inhibiting other cellular mechanisms, the options for cancer treatment will be broadened. With this in mind, we developed a quantitative high-throughput ELG1-luciferase reporter gene assay. Small molecules that specifically block ELG1 function in response to DNA damage can be identified by monitoring the suppression of luciferase activity. Since ELG1 defines a pathway for repairing DNA damage, agents blocking ELG1 function can be used to sensitize cancer cells to chemotherapeutic agents whose mechanism of action involves the induction of DNA damage. This counter assay is a luciferase assay, that following treatment with putative ELG1 antagonists, aims to eliminate luciferase enhancers/inhibitors. NIH Molecular Libraries Probe Production Network [MLPCN] NIH Chemical Genomics Center [NCGC] MLPCN Grant: R03 MH092164 Assay Provider: Kyungjae Myung, NHGRI, NIH
3 uL of substrate reagent will be pipetted into each well in 1536-well white, solid-bottom plates using a FRD dispenser, followed by addition of 23 nL of DMSO or compounds by pintool. After compound addition, 1 µL of luciferase will be added into the wells. The plates will be read in a ViewLux CCD-based plate reader.

Structure (SMILES) | Potency
O=C(Nc1ccccn1)c1sc2ccccc2c1Cl | 164 nM (active)
N#Cc1ccc(-c2ccc(-c3nc4ccccc4c(=O)[nH]3)o2)cc1 | inactive
CN(Cc1ccco1)c1ncnc2ccc(-c3cccc(Cl)c3)cc12 | inactive
OCC1OC(n2cnc3c(=S)nc[nH]c32)C(O)C1O (stereo not given) | inactive
COc1ccc(OC)c(-c2nnc3n2N=C(c2ccc(OC)c(OC)c2)CS3)c1 | inactive
Cc1csc(CNc2ncnc3ccc(-c4ccoc4)cc23)c1 | inactive
O=C(COc1ccccc1F)Nc1ccc(-c2nc3ccccc3s2)cc1 | inactive
CS[C@@H]1SC[C@H]2C(=O)N(C)C(C(C)C)C(=O)OC[C@@H](NC(=O)c3cnc4ccccc4n3)C(=O)N[C@@H](C)C(=O)N(C)[C@H]1C(=O)N(C)C(C(C)C)C(=O)OC[C@@H](NC(=O)c1cnc3ccccc3n1)C(=O)N[C@@H](C)C(=O)N2C (stereo not given in full) | inactive
O=c1[nH]c(-c2ccc(-c3cccc(Cl)c3)o2)nc2ccccc12 | 461 nM (active)
c1cncc(CNc2ncnc3ccc(-c4ccoc4)cc23)c1 | inactive
CN(C)c1cccc(-c2ccnc(N3CCC(C(N)=O)CC3)n2)c1 | 16400 nM (active)
Cc1nc(Nc2nc3ccccc3o2)nc2c1CCCC2 | 651 nM (active)
COc1ccc(C2=Nn3c(nnc3-c3ccccc3OC)SC2)cc1OC | inactive
CC(/C=C/C(=O)NO)=C\[C@@H](C)C(=O)c1ccc(N(C)C)cc1 | inactive
COc1cc2c(cc1OC)C1C(=O)c3c(O)cc4c(c3OC1CO2)C=CC(C)(C)O4 (stereo not given) | inactive
